Data on nine molecules can be found in PubChem BioAssay (Tox21).

The nature of test [1]: qHTS assay to test for compound auto fluorescence at 535 nm (green) in HEK293 cells (AID 720680). For orientation: qHTS replaces the single test concentration by a dilution series.
The nature of test [2]: qHTS assay to test for compound auto fluorescence at 460 nm (blue) in HEK293 cell free culture (AID 720681). An outline of the steps:
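Test compounds were pinned into cell-free culture medium (DMEM with 10% FBS) and fluorescence was read directly at Ex/Em 405/460 nm. Signals were expressed as fluorescence equivalents of triamterene, with DMSO vehicle as control.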

Test [3] can be described thus: qHTS assay to test for compound auto fluorescence at 535 nm (green) in HEK293 cell free culture (AID 720682). An outline of the steps: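 No cells present: wells hold DMEM supplemented with 10% FBS, into which compound or vehicle is pinned. Green emission is then recorded (485 nm excitation, 535 nm emission) and scaled to fluorescein.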
Test [4] is described as follows: qHTS assay to test for compound auto fluorescence at 590 nm (red) in HEK293 cell free culture (AID 720683). A digest of the protocol:
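Tox21 10K library compounds were pinned into cell-free DMEM with 10% FBS and fluorescence was read at excitation 540 nm. Activity is expressed as Rose Bengal sodium equivalency.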

Test [5] can be described thus: qHTS assay to test for compound auto fluorescence at 590 nm (red) in HepG2 cell free culture (AID 720684). An outline of the steps: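 Readout: intrinsic compound fluorescence at 590 nm emission after 540 nm excitation, scaled to Rose Bengal sodium. Matrix was cell-free MEM with 10% FBS; DMSO vehicle wells served as control.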
Test [6] can be described thus: qHTS assay to test for compound auto fluorescence at 460 nm (blue) in HepG2 cell free culture (AID 720685). A digest of the protocol: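 Cell-free plates of MEM plus 10% FBS received 23 nL compound or DMSO vehicle; blue-channel (405/460 nm) intensity scored against triamterene as reference fluorophore.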
Test [7] is described as follows: qHTS assay to test for compound auto fluorescence at 535 nm (green) in HepG2 cell free culture (AID 720686).
Test [8] can be described thus: qHTS assay to test for compound auto fluorescence at 460 nm (blue) in HepG2 cells (AID 720687). An outline of the steps: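 Cells (2,000/well in MEM with 10% FBS) attached overnight at 37 C, then were exposed to compound or DMSO for 1 hr at 37 C, 5% CO2. Fluorescence read at Ex/Em 405/460 nm, expressed as triamterene-equivalent signal.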
A short description of test [9]: qHTS assay to identify small molecule antagonists of the glucocorticoid receptor (GR) signaling pathway - cell viability counter screen (AID 720693). Note: nearly all actives have a fitted effect of over 55% in size.
The nature of test [10]: qHTS assay for identifying genotoxic compounds that show differential cytotoxicity against isogenic chicken DT40 cell lines with known DNA damage response pathways - wild type cell line (AID 743012). Note: nearly all actives have a fitted effect of over 60% in size. Note: potency is the fitted concentration of half-maximal effect. An outline of the steps: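 Cytotoxicity in repair-proficient parental chicken DT40 cells serves as the comparator for Rad54/Ku70- and Rev3-deficient lines. Cells were exposed to compounds for 40 h at 37 C/5% CO2, and ATP-based luminescence (CellTiter-Glo) measured viability.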

Test [11] in a line: qHTS assay for identifying genotoxic compounds that show differential cytotoxicity against isogenic chicken DT40 cell lines with known DNA damage response pathways - Rev3 mutant cell line (AID 743014). Note: nearly all actives have a fitted effect of over 55% in size. Note: potency is the fitted concentration of half-maximal effect.
Test [12] can be described thus: qHTS assay for identifying genotoxic compounds that show differential cytotoxicity against isogenic chicken DT40 cell lines with known DNA damage response pathways - Rad54/Ku70 mutant cell line (AID 743015). Note: nearly all actives have a fitted effect of over 60% in size. Note: potency is the fitted concentration of half-maximal effect.
Test [13] in a line: qHTS assay to identify small molecule antagonists of the androgen receptor (AR) signaling pathway - cell viability counter screen (AID 743033; note: nearly all actives have a fitted effect of over 45% in size; note: potency is the fitted concentration of half-maximal effect).
Test [14] can be described thus: qHTS assay to identify small molecule antagonists of the androgen receptor (AR) signaling pathway using the MDA cell line - cell viability counter screen (AID 743041; note: nearly all actives have a fitted effect of over 45% in size). A digest of the protocol: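 qHTS viability read-out; MDA-kb2 AR-luc; R1881-stimulated; 16 h exposure at 37C, 0% CO2; CellTiter-Fluor, 30 min; fluorescence intensity.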
Test [15] addresses Glucocorticoid receptor (Homo sapiens) (UniProt P04150). Kind of test: qHTS assay to identify small molecule agonists of the glucocorticoid receptor (GR) signaling pathway (AID 720691; active = well fitted activation curve with a large enough effect in the signal ratio in the repeat runs, not every such curve was filed as active; the % refers to the signal ratio). To be noted: GR-bla HeLa, beta-lactamase reporter ratio, 18 h; activation: at 62.4 µM (top of the series) unless noted. An outline of the steps:
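Steps: seed GR-bla HeLa cells, incubate 4 h at 37 C/5% CO2; pin-transfer DMSO-dissolved compounds; incubate 18 h at 37 C; add LiveBLAzer B/G FRET substrate; after 2 h at room temperature, measure fluorescence.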

Test [16] shares this target. Put plainly: qHTS assay to identify small molecule antagonists of the glucocorticoid receptor (GR) signaling pathway (AID 720692; active = well fitted inhibition curve with a large enough effect in the signal ratio in the repeat runs, not every such curve was filed as active; the % refers to the signal ratio). An outline of the steps:
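Antagonism was scored as loss of dexamethasone-driven (5 nM final) reporter signal in HeLa cells bearing a glucocorticoid response element–beta-lactamase construct, after 18 h compound exposure at 37 C and 2 h FRET substrate loading.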

Test [17] concerns the target Androgen receptor (Homo sapiens) (UniProt P10275). Put plainly: qHTS assay to identify small molecule antagonists of the androgen receptor (AR) signaling pathway (AID 743035; active = well fitted inhibition curve with a large enough effect in the signal ratio in the repeat runs, not every such curve was filed as active; the % refers to the signal ratio). An outline of the steps: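 Steps: seed AR-UAS-bla GripTite HEK293 cells, incubate 4 h at 37C; pin in test compound, then add agonist R1881; incubate 16 h at 37C; add LiveBLAzer B/G FRET substrate, 2 h at room temperature; read fluorescence.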

For test [18] the target is unchanged. Put plainly: qHTS assay to identify small molecule agonists of the androgen receptor (AR) signaling pathway (AID 743036; active = well fitted activation curve with a large enough effect in the signal ratio in the repeat runs, with a control signal flat, not every such curve was filed as active; the % refers to the signal ratio). A digest of the protocol:
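Quantitative HTS of the Tox21 10K library in HEK293 cells bearing a stably integrated UAS-controlled beta-lactamase reporter. Compound exposure lasted 16 h at 37C. Reporter activity was detected by FRET substrate fluorescence after 2 h at room temperature.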

Test [19] shares this target. Kind of test: qHTS assay to identify small molecule agonists of the androgen receptor (AR) signaling pathway using the MDA cell line (AID 743040; note: nearly all actives have a fitted effect of over 20% in size). A digest of the protocol:
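Agonist activity is measured as luciferase luminescence in human MDA-kb2 cells whose MMTV reporter responds to both AR and GR. Compounds in DMSO incubate 16 h at 37C, 0% CO2, and ONE-Glo is read after 30 min.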

Test [20] shares this target. Put plainly: qHTS assay to identify small molecule antagonists of the androgen receptor (AR) signaling pathway using the MDA cell line (AID 743042; note: nearly all actives have a fitted effect of over 55% in size). An outline of the steps: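 MDA-kb2 cells (human breast carcinoma, stably carrying an MMTV-luciferase reporter responsive to AR and GR) were plated at 3,000 cells/well and preincubated 5 hr at 37C, then given compound plus R1881 agonist for 16 h. ONE-Glo luminescence was read.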

Values joined by “and” are separate entries in the source; they are usually repeats but may differ in a detail not shown here. Equal entries are not always repeated. Records with an inconclusive call do not appear. The source holds several records for some structures; these can differ, active in one and inactive in another. Active and inactive are the calls of the source. Unless noted, calls come from the whole dose curve; as a rule, active = well fitted curve in the direction sought with a large enough effect in the repeat runs; inconclusive = weak or mixed curves; inactive = no such curve, though single readings can be large; an effect the other way counts as inactive or inconclusive.

Glucocorticoid receptor (Homo sapiens), sequence (P04150 whole entry, looked up): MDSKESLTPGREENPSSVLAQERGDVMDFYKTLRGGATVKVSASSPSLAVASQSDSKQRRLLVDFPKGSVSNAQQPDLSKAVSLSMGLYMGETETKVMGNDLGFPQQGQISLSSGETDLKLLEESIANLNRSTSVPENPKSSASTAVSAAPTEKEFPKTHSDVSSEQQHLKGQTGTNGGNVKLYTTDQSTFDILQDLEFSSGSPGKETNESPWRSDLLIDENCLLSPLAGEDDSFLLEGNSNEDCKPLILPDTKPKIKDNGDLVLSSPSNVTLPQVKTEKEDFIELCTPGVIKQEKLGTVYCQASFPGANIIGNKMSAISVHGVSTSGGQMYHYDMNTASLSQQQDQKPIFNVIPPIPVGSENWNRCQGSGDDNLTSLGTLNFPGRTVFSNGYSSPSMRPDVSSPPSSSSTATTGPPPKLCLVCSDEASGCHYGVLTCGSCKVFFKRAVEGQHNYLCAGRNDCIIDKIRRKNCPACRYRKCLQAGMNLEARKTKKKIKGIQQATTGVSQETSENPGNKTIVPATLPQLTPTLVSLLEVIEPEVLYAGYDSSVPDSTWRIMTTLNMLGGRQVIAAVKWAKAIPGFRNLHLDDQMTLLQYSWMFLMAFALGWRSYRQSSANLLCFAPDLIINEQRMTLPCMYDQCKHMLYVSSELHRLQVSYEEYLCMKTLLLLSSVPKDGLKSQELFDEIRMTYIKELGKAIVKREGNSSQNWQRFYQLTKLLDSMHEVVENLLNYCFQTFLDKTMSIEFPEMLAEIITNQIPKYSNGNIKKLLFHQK
Androgen receptor (Homo sapiens), sequence (P10275 whole entry, looked up): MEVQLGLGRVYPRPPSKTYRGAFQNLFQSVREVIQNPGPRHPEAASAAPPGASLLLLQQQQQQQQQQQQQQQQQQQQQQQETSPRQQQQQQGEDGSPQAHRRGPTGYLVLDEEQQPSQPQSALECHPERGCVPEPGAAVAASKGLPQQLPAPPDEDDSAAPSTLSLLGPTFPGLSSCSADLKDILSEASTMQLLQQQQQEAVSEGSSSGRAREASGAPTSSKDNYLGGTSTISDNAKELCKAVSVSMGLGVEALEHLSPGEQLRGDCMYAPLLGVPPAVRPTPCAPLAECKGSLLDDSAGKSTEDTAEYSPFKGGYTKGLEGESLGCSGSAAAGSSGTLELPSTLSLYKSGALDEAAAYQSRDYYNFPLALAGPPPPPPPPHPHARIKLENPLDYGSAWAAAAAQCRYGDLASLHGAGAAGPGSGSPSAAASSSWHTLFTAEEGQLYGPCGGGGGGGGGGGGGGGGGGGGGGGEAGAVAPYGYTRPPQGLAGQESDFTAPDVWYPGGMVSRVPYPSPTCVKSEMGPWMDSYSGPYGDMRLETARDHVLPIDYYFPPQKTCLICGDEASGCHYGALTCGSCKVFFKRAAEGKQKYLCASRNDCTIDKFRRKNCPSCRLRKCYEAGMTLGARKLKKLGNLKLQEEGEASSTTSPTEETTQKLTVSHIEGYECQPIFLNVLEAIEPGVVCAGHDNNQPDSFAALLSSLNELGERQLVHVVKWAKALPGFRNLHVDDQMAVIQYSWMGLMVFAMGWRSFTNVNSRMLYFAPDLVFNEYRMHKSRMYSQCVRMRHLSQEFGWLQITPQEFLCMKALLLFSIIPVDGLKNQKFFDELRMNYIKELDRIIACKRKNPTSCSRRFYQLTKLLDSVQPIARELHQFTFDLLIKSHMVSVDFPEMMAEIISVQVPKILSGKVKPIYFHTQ

Take `CCCCC/C=C\C/C=C\CCCCCCCC(=O)OC`: the outcome in [1], in test [3], in [4], in test [5], in [7] and in [8] was inactive. The Potency result in test [2], in test [6], in test [9], in [13] and in [14] was “inactive” in each case. For the same molecule, the Potency in [10] was 30.6 µM (active); in [11] it was 30.6 µM (active); in [12], 21.7 µM (active).
`CC(C)NCC(O)COc1cccc2ccccc12` (stereo unspecified): the result in test [1], in test [3], in [4], in test [5], in [7] and in test [8] was inactive. Further, the Potency result in [2], in test [9], in [10], in [13] and in test [14] was “inactive” each time. Also, the Potency in test [11] is 61.8 µM (active) and inactive; in test [12], 61.8 µM (active) and inactive.
Turning to `OCCOCCOCCOCCO`, the call in [1], in [3], in [4], in test [5], in [7] and in test [8] was inactive. Moreover, the Potency result in test [2], in test [15], in test [16], in [10], in test [11] and in test [12] was “inactive” throughout. Also, the Potency result in test [13] and in [14] was “inactive” throughout.
With `COCC(=O)O`, the outcome in test [1], in [3], in test [4], in [5], in test [7] and in [8] was inactive. In addition, the Potency result in test [2], in test [15], in [16], in test [10], in [11] and in test [13] was “inactive” throughout. The Potency entry in test [14] was “inactive”.
For the molecule `Clc1cc(Cl)c(Cl)cc1Cl`, the result in test [1], in [3], in [4], in [5], in [7] and in test [8] was inactive. The Potency result in [2], in [15], in test [16], in test [9], in [10] and in [11] was “inactive” in each case. Further, the Potency entry in test [12], in [13] and in [14] was “inactive” throughout.
Consider `OC[C@@H](O)[C@@H](O)[C@H](O)[C@@H](O)CO`, for which the outcome in test [1], in [3], in test [4], in [5], in test [7] and in test [8] was inactive. For the same molecule, the Potency entry in test [2], in test [6], in test [9], in [10], in [11] and in [13] was “inactive” each time. Also, the Potency result in test [14] is “inactive”.
With `CCc1ccc(O)cc1`, the molecule was called inactive in [1], in [3], in [4], in test [5], in test [7] and in test [8]. Further, the result in test [17], in test [18], in [19] and in test [20] was inactive. Further, the Potency entry in test [2], in test [15], in test [16], in [10], in test [11] and in test [12] was “inactive” in each case. Also, the Potency entry in test [13] and in test [14] was “inactive” each time.
Consider `C/C=C(C)/C=C/C=C(C)C`, for which the result in [1], in [3], in test [4], in [5], in test [7] and in test [8] was inactive. In addition, the Potency entry in test [2], in test [6], in test [9], in test [13] and in test [14] was “inactive” throughout. Moreover, the results for the Potency in test [10] and in test [12] were 61.1 µM (active) and 54.5 µM (active), respectively.
Regarding `C=C1CC[C@H](O)CC1=C/C=C1\CCC[C@]2(C)[C@@H]([C@H](C)/C=C/[C@H](C)C(C)C)CC[C@@H]12`, the call in [1], in [3], in test [4], in test [5], in test [7] and in test [8] was inactive. The Potency result in [2], in test [15] and in test [14] was “inactive” in each case. Moreover, the Potency in test [10] is 10.6 µM (active) and 13.6 µM (active) and 30.6 µM (active); in [11], 12.1 µM (active) and 24.3 µM (active); in test [12] it was 13.3 µM (active) and 13.6 µM (active) and 27.3 µM (active); in test [13] it was “inactive and 43.3 µM (active)”.
